Rows were chosen to be rich in hits. Some 2.8% of all compounds tested hit in one or more screens of this group.
bovine MsrA act: activates bovine MsrA enzyme; purified bovine MsrA, absorbance read-out; activation, % at 10.6 µM; hit rate 0.3% among 360,000; in the data active means activation above about 7.5%;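 further: 0% = vehicle and 100% = reference activator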
MsrA inh: inhibitors of bovine MsrA; purified bovine MsrA, absorbance read-out; inhibition, % at 15.5 µM; hit rate 0.75% among 360,000; AID 651718; in the data active means inhibition above about 4.5%;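 further: 0% = vehicle wells with enzyme and 100% = reference inhibitor wells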
SMARCA2 activ: activators of SMARCA2 function. MG213 cells, MMTV-luciferase reporter, dexamethasone, overnight. activation, % at 9.1 µM. hit rate 1% among 370,000. AID 652017; in the data active means activation above about 7.8%;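 further: 0% = vehicle wells and 100% = reference activator wells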
proKLK7 act: proKLK7 (human) activation, primary screen; P49862; AID 652039; hit rate 0.9% among 370,000; activation, % at 7 µM; purified proKLK7, EDANS-DABCYL substrate fluorescence; 100% is mature enzyme control, 0% vehicle;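 active means activation above the mean of all tested compounds plus 3 SD, computed per campaign excluding outliers beyond control limits, cut at about 13% in these data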
Target sequence (P49862 whole entry, looked up): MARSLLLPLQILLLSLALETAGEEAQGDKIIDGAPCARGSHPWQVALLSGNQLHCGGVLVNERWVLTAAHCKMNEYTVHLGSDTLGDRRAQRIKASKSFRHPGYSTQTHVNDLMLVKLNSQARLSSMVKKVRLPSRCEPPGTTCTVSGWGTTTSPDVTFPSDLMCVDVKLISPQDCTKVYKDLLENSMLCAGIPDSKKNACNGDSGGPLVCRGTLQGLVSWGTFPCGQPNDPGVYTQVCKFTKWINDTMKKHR
MsrA act confirm: bovine methionine sulfoxide reductase A activation confirmed | purified bovine MsrA, absorbance read-out | hit rate 12% among 1,000 | activation, % at 10.6 µM | shares compounds with bovine MsrA act; in the data active means activation above about 4%;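 further: enzyme coupled to thioredoxin and thioredoxin reductase with NADPH; 0% = vehicle wells and 100% = reference activator wells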
* marks the source's active call; other numbers are inactive results; / = no result shown.

SMILES | bovine MsrA act | MsrA inh | SMARCA2 activ | proKLK7 act | MsrA act confirm
O=c1cc(CSc2nnc(NC3CCCCC3)s2)nc2sccn12 | -8 | 2 | -4 | 0 | /
c1ccc2oc(-c3ccc(Nc4nc(N5CCOCC5)nc(N5CCOCC5)n4)cc3)nc2c1 | -4 | 3 | -3 | 0 | /
Cc1c(Cl)cccc1-c1ccc(/C=N/n2cnnc2)o1 | -3 | 3 | 1 | 0 | /
CCc1nn(CC(=O)NCCCN2CCOCC2)c(=O)c2cc3cc(F)ccc3n12 | 7.9* | 1 | -3 | 1 | -1
Cc1cccc(C)c1NC(=O)C(c1ccc(C#N)cc1)n1c(=O)c(-c2cc3ccccc3[nH]2)nc2ccccc21 (configuration not stated) | / | 0 | -9 | -67 | /
O=C1C(=Cc2ccc(F)cc2)Cc2ccccc21 | -6 | 1 | 5 | 1 | /
COc1ccc(CCN2C(=O)CCC2(C)c2nnnn2Cc2ccccc2)cc1OC (configuration not stated) | -10 | 1 | -5 | -1 | /
COc1ccc(NC(=O)CN2CCCCC2)c([N+](=O)[O-])c1 | 0 | 1 | 7 | 0 | /
O=C(O)CCC(=O)c1ccc(C2CCCCCC2)cc1 | 13* | 1 | -5 | 0 | 1
Cc1noc(C)c1COc1ccccc1C(=O)NCCc1ccc(S(N)(=O)=O)cc1 | 7.8* | 0 | 1 | 0 | -2
FC(F)(F)Oc1ccc(Nc2nc(N3CCOCC3)nc(N3CCOCC3)n2)cc1 | -6 | 0 | -1 | 0 | /
COc1cccc(N2CCN(CC(=O)NCc3ccco3)CC2)c1 | / | / | -4 | 0 | /
Cn1ncc2c(=O)n(CC(=O)NC34CC5CC(CC(C5)C3)C4)cnc21 | 9.0* | 0 | 0 | 0 | -2
COC(=O)c1cc2c(c3c4cc(OC)ccc4n(S(=O)(=O)c4ccc(F)cc4)c13)C(=O)N(CC(C)C)C2 | / | 1 | 1 | 1 | /
Cc1nnc(N/N=C/c2ccccc2O)n1N | 8.8* | 0 | -13 | 0 | -1
Cc1ccc(NC(=O)NCc2cccn2C)cc1C | -4 | -2 | 6 | 0 | /
CCN(C(=O)COC(=O)CCC(=O)c1ccc(Cl)cc1)c1c(N)n(Cc2ccccc2)c(=O)[nH]c1=O | 7.7* | 0 | -4 | 0 | -2
CN(C)c1nc(OCCNC(=O)Nc2ccccc2)nc(N2CCOCC2)n1 | 16* | 0 | -3 | 0 | -1
O=C(NC1CC1)C1=C[C@@H](c2ccc(C(F)(F)F)cc2)C[C@@H](OCc2ccc(CO)cc2)O1 | 8.1* | 1 | 0 | 0 | 3
CCOC(=O)c1c2c(n(-c3ccc(OC)cc3)c1C)C(=O)C(=O)c1ccccc1-2 | 7.7* | / | / | / | 6.2*
COC(=O)[C@]12C[C@H](CC(=O)NCc3ccc(OC)c(OC)c3)C(=O)N(Cc3ccccc3)C1=C[C@H](COCc1ccccc1)O[C@@H]2C | / | / | -3 | 0 | /
CCCCc1cccc2[nH]cc(C)c12 | / | / | -1 | 1 | /
CCn1ccnc1C(O)c1ccccc1OC (configuration not stated) | -2 | 1 | 1 | 1 | /
Cc1ccc(/C=N/Nc2ncnc3nc[nH]c23)cc1 | -7 | 3 | 5 | 1 | /
CC(C)(C)c1ccc(OCCC(=O)NCC(c2cccs2)N2CCOCC2)cc1 (configuration not stated) | 13* | -1 | 0 | 1 | 1
SMILES | bovine MsrA act | MsrA inh | SMARCA2 activ | proKLK7 act | MsrA act confirm
COc1cccc(-c2cc(C(F)(F)F)n3nc(N)nc3n2)c1 | 14* | 3 | 1 | 1 | -3
C[C@@H](CSc1ccccc1)CN1CC[C@H](C(C)(C)C)CCC1=O | 8.2* | 1 | 0 | 1 | -1
COc1ccc(-c2csc(-c3ccccc3)n2)c(OC)c1 | -12 | 0 | 3 | -4 | /
CCOC(=O)c1csc(-c2snnc2C)n1 | 8.0* | 0 | 4 | 1 | -5
CC(=O)NC1CC2CCCC(C1)N2C(=O)Nc1ccc(Cl)cc1 (configuration not stated) | -1 | 1 | -3 | 0 | /
CC(C)COc1ccc(C/C(N)=N/n2cnnc2)cc1 | 8.0* | -1 | -3 | -1 | -2
NC(=O)c1ccc(=O)n(Cc2ccc(F)c(F)c2)c1 | 8.0* | 0 | 1 | 0 | -1
Cc1ccccc1N=C1NC(=O)/C(=C/c2cccn2C)S1 | 8.1* | 2 | 1 | 0 | -2
CC(=O)Nc1cccc(OCCCNC(=O)c2ccc(F)cc2)c1 | 9.0* | 1 | -3 | 0 | 0
CCOc1ccc(-n2ccnc2)nn1 | 8.1* | 0 | 0 | 0 | -3
Cc1cccc(NC(=O)NC(=O)c2ccccc2)n1 | 8.1* | 0 | 0 | 0 | 1
CCOc1ccc(N2C(=O)CC(Sc3nc(-c4cccs4)cc(C(F)(F)F)c3C#N)C2=O)cc1 (configuration not stated) | 10* | 2 | -2 | -3 | -2
COC(=O)C1=C(C)N(Cc2ccc(F)cc2)C(=S)NC1c1ccc(Cl)cc1 (configuration not stated) | / | 0 | -4 | 0 | /
Cc1ccc2[nH]c3c(c2c1)CN(C(=O)CN1CCN(c2ccccn2)CC1)CC3 | 10* | -1 | -2 | 8 | 4.0*
Cn1c(CO)cnc1SCC(=O)c1ccc(Br)cc1 | 13* | 2 | 5 | -1 | -3
COc1ccc(NS(=O)(=O)c2cc(C)ccc2NC(=O)c2cc(C)oc2C)cc1 | 9.3* | -1 | -3 | 0 | -1
OC(c1ccc(F)c(F)c1)c1nc(-c2cnc3ccccc3c2)cs1 (configuration not stated) | -5 | 1 | -3 | 0 | /
COc1ccc(Cl)cc1C(=O)CSc1nc(N)cc(N)n1 | 8.0* | 0 | 7 | 0 | -1
COC(=O)C[C@@H]1CC[C@H]2[C@@H](COc3ccc(NC(=O)Nc4ccccc4)cc3C(=O)N2C)O1 | / | / | -2 | 0 | /
COc1ccc2cc3cc(C(=O)NCC4COc5ccccc5O4)oc3nc2c1 (configuration not stated) | -14 | 2 | -3 | -112 | /
CCN(CC)S(=O)(=O)c1cc(NC(=O)C(C)N2CCc3ccccc32)ccc1C (configuration not stated) | -3 | 0 | -4 | 0 | /
Cc1ccccc1-n1sc2cc(F)ccc2c1=O | 15* | 1 | -1 | 0 | 9.7*
O=C(NCCc1ccc(Cl)cc1)C12CC3CC(CC(O)(C3)C1)C2 | 9.2* | 0 | 0 | 0 | -3
COc1ccc(-c2nc(CCl)cs2)cc1OC | -15 | 0 | 2 | 1 | /
O=C(CC1CCCCC1)Nc1ccc(-c2ccc3nncn3n2)cc1 | 7.7* | 0 | 3 | 1 | -1
CN(CCN1CCc2ccccc2C1)Cc1nc(Cc2ccccc2F)no1 | 15* | -2 | 0 | 0 | -2
CS(=O)(=O)N(CC(=O)N1CCOCC1)c1cccc(F)c1 | 9.2* | 0 | -1 | -1 | -1
c1cc(SSc2ccncc2)ccn1 | 10* | 2 | -1 | 0 | -2
CCCN1CCN(C(=O)CS(=O)(=O)Cc2nc(-c3cccc(OC)c3)oc2C)CC1 | 9.3* | -1 | 0 | 0 | -2
CCCCCCCCN1C(=O)[C@@H](CC(=O)NCc2cccc3ccccc23)C[C@@]2(C(=O)OC)C1=C[C@H](C1CCCC1)O[C@@H]2C | / | 0 | -5 | 1 | /

Bioassay records from PubChem.
